{"source": "PubChem BioAssay (NCATS)", "note": "Results filed as inconclusive are left out. Where a call stands in place of a potency, no number is given. Active and inactive are the calls of the source. The call rests on the fitted dose curve; in most records, active means well fitted inhibition curve with a large enough effect; inconclusive means small, poorly fitted or top-dose-only effect; inactive means no such curve, though single readings can be large or run the other way. Potency means the concentration at half of the fitted maximal effect.", "data": [{"tested_on": "Zika virus NS2B-NS3 protease (linked construct)", "assay": "Primary screen NINDS Rhodamine qHTS for Zika virus inhibitors (AID 1347160); further: nearly all actives have a fitted effect of over 55% in size", "conditions": "purified NS2B-NS3 protease, Rhodamine110 substrate fluorescence; series mostly up to 57.1 µM", "procedure,_shortened": "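Aprotinin served as in-plate control. Conditions: 25 nM linked NS2B-NS3, pH 8.0 Tris buffer, titrated compounds, 15 min preincubation and 15 min reaction with 1.5 microM Rhod110 substrate at room temperature.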", "values": [{"molecule": "O=C(c1ccc(OC(F)F)c(C#Cc2ccccn2)c1)N1Cc2cccnc2C1", "Potency": "inactive"}, {"molecule": "CC1=C2C[C@@]3(C)C(CCC[C@@H]3C)C(O)C2OC1=O", "note": "(some centres undefined)", "Potency": "inactive"}, {"molecule": "C=C1CC2OC(=O)C(=C)C2C(O)/C=C(\\C)CCC1O", "note": "(centres undefined)", "Potency": "inactive"}, {"molecule": "CC(=O)O[C@@H]1CC[C@@]2(C)C(CC[C@]3(C)C2[C@H](O)C=C2[C@H]4[C@@H](C)[C@H](C)CC[C@]4(C)CC[C@]23C)[C@@]1(C)C(=O)O", "note": "(some centres undefined)", "Potency": "11.2 µM (active)"}, {"molecule": "COc1cc(CCc2cc(NC(=O)c3ccc(N4CC(C)NC(C)C4)cc3)n[nH]2)cc(OC)c1", "note": "(centres undefined)", "Potency": "inactive"}, {"molecule": "COc1cc(-c2nc(N[C@H](CO)Cc3ccccc3)ccc2C(=O)NCCOc2ccccc2)cc(OC)c1OC", "Potency": "inactive"}, {"molecule": "CC(C)(O)/C=C/C(=O)[C@](C)(O)[C@H]1[C@H](O)C[C@@]2(C)[C@@H]3CC=C4[C@@H](C[C@H](O[C@@H]5O[C@H](CO)[C@@H](O)[C@H](O)[C@H]5O)C(=O)C4(C)C)[C@]3(C)C(=O)C[C@]12C", "Potency": "inactive"}, {"molecule": "Cc1cn2c(n1)Cc1ccc(Cl)cc1C(c1ccc(N)cc1)=N2", "Potency": "inactive"}, {"molecule": "COc1ccc(Sc2ccc(NC(=O)c3ccccc3Cl)cc2C#N)cc1", "Potency": "inactive"}, {"molecule": "CC1(CO)CC2C(O)C3=C(CC(C)(O)C2C1)C(=O)OC3", "note": "(centres undefined)", "Potency": "inactive"}, {"molecule": "CCC(C)C(=O)OC1C(C)C2(O)C(C=C(CO)CC3(O)C(=O)C(C)=CC32)C2C(C)(C)C12OC(=O)C(C)C", "note": "(centres undefined)", "Potency": "inactive"}, {"molecule": "COc1cc([C@H]2O[C@H](c3cc(OC)c4c(c3)OCO4)[C@H](C)[C@H]2C)cc(OC)c1OC", "Potency": "inactive"}, {"molecule": "N#Cc1ccc(COc2ccc(-c3cccc4nc(NC(=O)C5CC5)nn34)cc2)cn1", "Potency": "inactive"}, {"molecule": "Cn1ncc(Cl)c1-c1cc(C(=O)N[C@H](CN)Cc2ccc(F)c(F)c2)oc1Cl", "Potency": "inactive"}, {"molecule": "Cn1cc(-c2cnn3c(N)c(Br)c(C4CCCNC4)nc23)cn1", "note": "(centres undefined)", "Potency": "inactive"}, {"molecule": "CO[C@@H]1[C@H](O)CCC2(CO2)[C@H]1[C@@]1(C)O[C@@H]1CC=C(C)C", "note": "(some centres undefined)", "Potency": "inactive"}, {"molecule": "CC(C)OC(=O)N1CCC(Oc2ncnc3c2cnn3-c2ccc(S(C)(=O)=O)cc2F)CC1", "Potency": "inactive"}, {"molecule": "Cn1c(=O)c2c(ncn2Cc2ccc(C(C)(C)C)cc2)n(C)c1=O", "Potency": "inactive"}, {"molecule": "CN(C)CCN(Cc1ccccc1)C(=O)c1cc(-c2ccc(F)cc2)n2nc(C(C)(C)C)cc2n1", "Potency": "inactive"}, {"molecule": "CC1CCC(=O)CC(SCC(O)C(=O)O)CCC(=O)O1", "note": "(centres undefined)", "Potency": "inactive"}, {"molecule": "Nc1nc(Nc2ccc3c(c2)CCC(N2CCCC2)CC3)nn1-c1cc2c(nn1)-c1ccccc1CCC2", "note": "(centres undefined)", "Potency": "inactive"}, {"molecule": "CN1CCN(C2CCN(C(=O)Nc3cc(Oc4ccc(NC(=O)C5(C(=O)Nc6ccc(F)cc6)CC5)c(F)c4)ccn3)CC2)CC1", "Potency": "inactive"}, {"molecule": "COc1ccc(C2Oc3c(OC)cc(CCCO)cc3C2COC2OC(CO)C(O)C(O)C2O)cc1OC", "note": "(centres undefined)", "Potency": "inactive"}, {"molecule": "Cc1csc(N(C(=O)CSc2ccc(-c3ccccc3)nn2)C2CC2)n1", "Potency": "inactive"}, {"molecule": "COc1ccc([C@H]2OC[C@H]3O[C@@H](O[C@H]4[C@@H]2NC[C@@H]4O)[C@H](O)[C@H]3O)cc1", "Potency": "inactive"}, {"molecule": "CCC(CC)Nc1nc(C)c(-c2ccc(OC(F)(F)F)cc2OC)nc1OC", "Potency": "inactive"}, {"molecule": "O=C(NO)c1ccc(CC(=O)N(CCO)c2ccccc2)cc1", "Potency": "inactive"}, {"molecule": "NCC(CNc1nc(Nc2cccc(NC(=O)N3CCCC3)c2)ncc1I)C(=O)c1cccs1", "note": "(centres undefined)", "Potency": "inactive"}, {"molecule": "CC(O)(C(=O)C1CC1(CO)COC1OC(CO)C(O)C(O)C1O)C1C(O)CC2C3CC=C4CC(O)CC(O)C4(C)C3C(O)CC21C", "note": "(centres undefined)", "Potency": "inactive"}, {"molecule": "COC(=O)c1cc2c(C(F)(F)F)cc(-c3ccccc3)cc2n1O", "Potency": "15.8 µM (active)"}, {"molecule": "COc1c(C)cc(NC(=O)c2nn(Cc3ccc(F)cc3)c3c2CN(C(=O)c2ccc[nH]2)C[C@]3(C)C(N)=O)cc1C", "Potency": "inactive"}, {"molecule": "COC(=O)C[C@H]1C(C)(C)[C@H](OC(=O)c2ccccc2)C2CC3=C4CC(=O)O[C@@H](c5ccoc5)[C@]4(C)CCC3[C@@]1(C)C2=O", "note": "(some centres undefined)", "Potency": "inactive"}, {"molecule": "CNc1nc(Nc2ccc(C(=O)N3CCOCC3)cc2OC)nc2[nH]cc(Cl)c12", "Potency": "inactive"}, {"molecule": "COc1ccc(-c2ccc3c(N4CCOCC4C)nc(N4CCOCC4C)nc3n2)cc1CO", "note": "(centres undefined)", "Potency": "inactive"}, {"molecule": "CN1CCc2cc3c(cc2C(=O)Cc2cc4c(cc2C1)OCO4)OCO3", "Potency": "inactive"}, {"molecule": "Cc1cccc(C#Cc2cc(F)cc(C#N)c2)n1", "Potency": "inactive"}, {"molecule": "CN(C)C(=O)NC1(c2ccccc2)CCN(CCC[C@]2(c3ccc(Cl)c(Cl)c3)CCCN(C(=O)c3ccccc3)C2)CC1", "Potency": "inactive"}, {"molecule": "O=C(c1ccccc1)c1c(O)cc(O)cc1O[C@@H]1O[C@H](CO)[C@@H](O)[C@H](O)[C@H]1O", "Potency": "inactive"}, {"molecule": "O=C(NCC1(N2CCN(c3ccccc3)CC2)CCOCC1)c1cccnc1Sc1ccccc1", "Potency": "inactive"}]}]}
